# Screening data: PubChem BioAssay, National Center for Advancing Translational Sciences (NCATS)
# Pf Dd2 inh: qHTS Primary assay for Inhibitors of Plasmodium falciparum Dd2 growth in vitro | actives 4.3% (n = 120,000) | P. falciparum Dd2 growth, SYBR Green, 72 h | Potency, µM (top dose mostly 28.9 µM), without a hit: at the highest dose activity, negative = inhibition, actives largely listed as inhibitors | AID 1347417, 2020; active means well fitted inhibition curve with a large enough effect;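 further: plate controls were DMSO vehicle for no effect and reference drug for full effect; nearly all actives have a fitted effect of over 65% in size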
#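 Readout: SYBR Green fluorescence, 485 nm excitation, 535 nm emission, after ~16 h lysis at 37C. Before that, Dd2-infected red cells (2.5% hematocrit) grew 72 h with compound, 29 uM top final concentration.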
# Starred values were filed as active, the others as inactive; i = inactive; [ ] = remark or other dose. The entries come from a sample that favours hits as a whole. Potency means the concentration at half of the fitted maximal effect.
SMILES,Pf Dd2 inh
Cn1c(=O)oc2cc(S(=O)(=O)CCC(=O)NCc3ccc(Cl)cc3)ccc21,6.9%
Cc1cccc(CNS(=O)(=O)c2ccc3[nH]c(=O)ccc3c2)c1,13.2%
Cc1ccn2c(Nc3ccc4c(c3)OCCO4)c(-c3ccc(Cl)s3)nc2c1,-2.6%
O=C(c1cscn1)N1CCC2(CNS(=O)(=O)c3cnccc3O2)C1 (configuration not stated),18.0%
COc1cc(NC(=O)c2cccc(F)c2)ccc1NC(=O)c1cc2ccccc2o1,5.6%
CCc1cccc(NC(=O)N2CCC(OC3CCN(Cc4ccccc4)CC3)CC2)c1,-7.2%
Cc1nccn1CCNC(=O)CCC[C@H]1NC[C@@H]2C[C@H]1CN(Cc1ccccc1)C2,3.55µM*
CC(C)C[C@@H]1N[C@H](C(=O)NCc2ccco2)Cc2cn(Cc3nccn3C)c3cccc1c23,-16.2%
CCN(CC)C(=O)c1ccccc1NC(=O)c1cccc(S(=O)(=O)N2CCC(C)CC2)c1,51.7%[5.79 µM]
CCOC(=O)c1c(C)[nH]c(C)c1S(=O)(=O)N1CCCC(C(=O)Nc2ncccc2C)C1 (configuration not stated),4.9%
O=C(c1cccnc1)N1CCCC(CCc2c(F)cccc2F)C1 (configuration not stated),-21.9%
CC(=O)N1CCC2(CC1)OC(=O)C(C)=C2C(=O)Nc1ccccc1C(F)(F)F,14.4%
Cc1ccccc1C(=O)N(C)Cc1cccc(C(F)(F)F)c1,14.1µM*
COCCn1c(CO)nnc1C1CC(NC(=O)c2cccn2C2CC2)C1 (configuration not stated),-7.9%
Cc1oc(-c2ccc(NC(=O)Cc3ccccc3)cc2)nc1CNC(=O)c1ccc(-c2ccco2)cc1,-22.7%
Cc1cc(C)n(-c2nc3ccccc3nc2Nc2ccc(Cl)c(C(=O)OC(C)C)c2)n1,33.1%
CS(=O)(=O)c1ccc2c(c1)nc1n2[C@@H](CNC(=O)c2ccccc2)COC1,0.0%[44.1 µM]
CCCC1=Nc2cc(C(=O)NC3CCCCC3)ccc2Sc2ccc(C)cc21,10µM*
Cc1nn(C)c(C)c1S(=O)(=O)N1C[C@@H](NS(C)(=O)=O)[C@H](C(C)C)C1,15.7%
Cc1noc([C@@H]2CN(S(=O)(=O)c3ccc4c(c3)CCCC4)C[C@H]2C(N)=O)n1,-15.3%
Cc1noc(C)c1S(=O)(=O)N1CCCN(C(=O)C2CC2)C(c2ccccc2)CC(=O)NCC1 (configuration not stated),15.2%
Cn1cc(S(=O)(=O)N2CCCCCC2)cc1C(=O)NCc1ccc(F)cc1,-4.6%
CNC(=O)c1ccc(CNc2nc(CCN)nc3sc(C)c(C)c23)o1,10µM*
Cc1ccc(NC(=O)Cn2nc3n(c2=O)CCCCC3)cc1Cl,7.1%
CCCCNC(=O)c1nnn2cc(C)[nH]c(=O)c12,22.1%
SMILES,Pf Dd2 inh
CCN1C(=O)N(c2ccc(C(C)=O)cc2)S(=O)(=O)c2ccccc21,30.7%
CCOC(=O)c1c(NC(=O)COc2ccc(OC)cc2)sc(C(=O)N(CC)CC)c1C,11.2µM*
CC1CCc2c(sc(NC(=O)CCCOc3ccccc3)c2C(N)=O)C1 (configuration not stated),30.3%
CCOC(=O)c1c(NC(=O)CSc2cn(CCNC(=O)c3ccccc3OC)c3ccccc23)sc2c1CCC2,11.2µM*
O=C(NC1CCCC1)c1ccc(CSc2nc3cccnc3n2Cc2ccccc2)cc1,13.5%
CCc1noc(CC2CCOC3(CCN(S(=O)(=O)c4cc(F)ccc4F)CC3)C2)n1 (configuration not stated),i
CCOC(=O)C1CCCN(C(=O)c2cc3c(=O)[nH]c4ccc(C)cc4c3s2)C1 (configuration not stated),i
CCOc1ccccc1NC(=O)c1sc2nc(C)cc(C)c2c1N,-11.3%
COc1cc(CNCCc2ccccc2C)ccc1OCC(O)CN1CCOCC1 (configuration not stated),11.2µM*
O=C(Cn1cccc1-c1nc(-c2ccc(F)cc2)no1)Nc1cccc(F)c1,-4.0%
CN(C)CCN(C)CC[C@H]1CN(C(=O)Cc2ccccc2)CC[C@H]1CC(=O)O,-0.1%[44.1 µM]
O=C(NC1CC(=O)N(c2ccccc2)C1)C1CCCCC1 (configuration not stated),8.8%
COc1ccc(-c2nn(-c3ccccc3)cc2CN2CCC(CO)CC2)c(F)c1,i
CCN1CCC(N(Cc2ccc3c(c2)OCO3)C(=O)Nc2cc(Cl)ccc2C(=O)OC)CC1,3.55µM*
CC(C(=O)NCc1ccc(Cl)cc1)n1ccc2cc(S(=O)(=O)N3CCCCCC3)ccc21 (configuration not stated),i
CC(=O)Nc1cccc(NC(=O)Cc2csc(COc3cccc(C)c3)n2)c1,-1.0%
CCOC(=O)CN1CCCC1c1ccc(C(=O)NCCn2ccnc2)s1 (configuration not stated),-3.5%
CCCNC(=O)CC(c1ccccc1OC)c1c[nH]c2c(CC)cccc12 (configuration not stated),i
COc1ccc(OC)c(NC(=O)CSc2c3c(nc4cc(Cl)ccc24)CCCC3)c1,8.91µM*
COc1ccc(CN[C@H]2C[C@@H](Cc3cc(CN4CCOCC4)on3)C2(C)C)cc1,-29.0%[44.1 µM]
COc1ccc(-c2nc(CSCC(=O)N3CCN(c4cc(Cl)ccc4C)CC3)c(C)o2)cc1,i
CC(C)C[C@@H]1N[C@H](C(=O)N2CCC(NC(=O)c3ccccc3)CC2)Cc2c[nH]c3cccc1c23,10µM*
CCCc1noc(-c2cn(C3CCN(C(=O)c4cccc(F)c4)CC3)nn2)n1,17.1%
O=Cc1ccccc1-c1cccc(C(F)(F)F)c1,-1.5%[44.1 µM]
Cc1ccc(CCNC(=O)c2ccc3c(c2)N(Cc2ccccc2)C(=O)c2ccccc2S3=O)cc1 (configuration not stated),i
SMILES,Pf Dd2 inh
Cc1cccc(C(=O)N2C(C(=O)NCc3ccccc3)COC23CCN(C(=O)CC(C)(C)C)CC3)c1 (configuration not stated),7.94µM*
CCOc1ccccc1NC(=O)c1c(NC(=O)Cc2ccccc2)sc2c1CCCC2,24.7%
CC(C)c1ccc(NC(=O)N[C@H]2CO[C@H]3[C@@H]2OC[C@H]3OC(=O)Nc2ccc(Oc3ccccc3)cc2)cc1,-29.2%
CN1CCCCCC(O)c2cc(C(=O)NCc3nc4ccccc4n3C)ccc21 (configuration not stated),i
CCc1cccc(NC(=O)CN2C(=O)CN=C(c3ccccc3F)c3cc(Cl)ccc32)c1,16.2%
COc1ccccc1CNC(=O)CC1COCCN1C(=O)c1cnccn1 (configuration not stated),6.0%
CC(=O)NCCC(=O)N1Cc2ccccc2CC2(CCCN(CC3CCCC3)C2)C1 (configuration not stated),-18.5%
CC(C)NC(=O)c1ccccc1NC(=O)c1nsc2ccccc12,-3.0%
CN(C(=O)Nc1ccccc1)C1CCCc2ccccc21 (configuration not stated),15.8µM*
Cc1cccc(Cl)c1NC(=O)CN1C(=O)NC2(CCC(C(C)(C)C)CC2)C1=O (configuration not stated),-10.5%
O=C1[C@H]2CN(Cc3ccc(F)c(Cl)c3)C[C@H]2C(=O)N1Cc1ccc2c(c1)OCO2,i
Cc1ccc(C(=O)N2CCn3c(nnc3C3CCNCC3)C2)cc1,9.3%
CCc1ccc2nc(N3CCN(C(=O)c4ccco4)CC3)sc2c1,i
CC(=O)NCCC(=O)N1CCC2(CC1)CC(NC(=O)NC(C)C)c1ccccc12 (configuration not stated),7.3%
O=C(NCCc1csc2nc(-c3ccc(F)cc3)nn12)c1cccc(C(F)(F)F)c1,49.3%[5.79 µM]
O=C(NC1CCCC1)N[C@@H]1C[C@H](Cn2cc(-c3cccnc3)nn2)[C@@H](O)[C@H]1O,20.3%
CCC(=O)N1Cc2ccccc2CC2(CCN(CC3CCNC3)C2)C1 (configuration not stated),9.4%
Cc1cc(CNC(=O)c2cc(-c3ccco3)nc3c(Cl)cccc23)no1,8.91µM*
